Where “and” joins values, the source holds several entries; their conditions need not be identical. Equal entries are not always repeated. Records with an inconclusive call do not appear. Calls of active or inactive are those of the source. Calls come from the whole dose curve; as a rule, active = well fitted curve in the direction sought with a large enough effect in the repeat runs; inconclusive = weak or mixed curves; inactive = no such curve, though single readings can be large; an effect the other way counts as inactive or inconclusive.
Experiment: A CellTox Green Cytotoxicity Assay to monitor cytotoxicity in HEK293 cells - 16 hour (AID 1224888); note: nearly all actives have a fitted effect of over 35% in size
Conditions: CellTox Green fluorescence; series mostly up to 76.8 µM; activity change: at the top concentration
Procedure, shortened: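 Seeding of HEK293 cells together with cytotoxicity dye preceded a 5 h incubation at 37 C/5% CO2. Test compounds in DMSO were then added and fluorescence monitored across 40 h.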
% is set by controls: 0 for no effect and ±100 for the full control effect; potency is the fitted concentration of half-maximal effect.

SMILES | activity change | Potency
Cc1cc(C2CCCCC2)n(O)c(=O)c1 | -2.93% [at 35.3 µM, stronger effect = higher value] (inactive) | 
O=C(O)c1c(Cl)cccc1Cl | 1.02% (inactive) | 
Clc1ccc2n[nH]nc2c1 | -0.722% (inactive) | 
CC(=O)OCC(C)OC(C)=O (stereo not drawn) | -13.2% (inactive) | 
CCN(C(=O)N(CC)c1ccccc1)c1ccccc1 | 13.6% (inactive) | 
C1CCCC1 | -0.831% (inactive) | 
Nc1ccc2cc(S(=O)(=O)O)cc(O)c2c1N=Nc1ccccc1C(F)(F)F | -7.89% (inactive) | 
CSc1cnc(C)cn1 |  | 89.4 µM (active)
CCN1/C(=C/C=C/c2sc3ccccc3[n+]2CC)Sc2ccccc21 | -3.87% [at 15.8 µM, stronger effect = higher value] (inactive) | 
CSc1ccc(/C=C2/C(C)=C(CC(=O)O)c3cc(F)ccc32)cc1 | 5.27% [at 35.3 µM, stronger effect = higher value] (inactive) | 
CCN(CCC#N)c1ccc(N=Nc2c(Cl)cc([N+](=O)[O-])cc2Cl)cc1 | -10.9% (inactive) | 
Cc1ccc(-n2nc(C(C)(C)C)cc2NC(=O)Nc2ccc(OCCN3CCOCC3)c3ccccc23)cc1 | -2.43% [at 35.3 µM, stronger effect = higher value] (inactive) | 
CCOC(=O)/C=C(C)/C=C/C=C(C)/C=C/c1c(C)cc(OC)c(C)c1C | 0.453% [at 35.3 µM, stronger effect = higher value] (inactive) | 
Cc1onc(-c2c(Cl)cccc2Cl)c1C(=O)N[C@@H]1C(=O)N2[C@@H]1SC(C)(C)[C@@H]2C(=O)O | 0.671% [at 35.3 µM, stronger effect = higher value] (inactive) | 
CCN(Cc1cccnc1)C(=O)c1cccc(Cl)c1[C@]1(C)C(=O)N(Cc2ccc(OC)cc2OC)c2ccc(Cl)cc21 | 2.47% (inactive) | 
CC(C)(C)C(=O)OCOC(=O)[C@@H]1N2C(=O)[C@@H](NC(=O)[C@H](N)c3ccccc3)[C@H]2SC1(C)C | 1.6% [at 35.3 µM, stronger effect = higher value] (inactive) | 
CCOC(=O)O[C@H](C)OC(=O)c1ccc2c(c1)cc(C(=O)NC1CCN(C(C)C)CC1)n2Cc1cc(-c2ccc(Cl)s2)on1 |  | 45.8 µM (active)

Experiment: qHTS RealTime-Glo MT Cell Viability Assay in HepG2 cells - 0 hour (AID 1224889); note: nearly all actives have a fitted effect of over 50% in size
Conditions: RealTime-Glo luminescence; series mostly up to 76.8 µM; activity change, negative = cytotoxicity: at the top concentration
Procedure, shortened: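 Viability was tracked continuously by NanoLuc luminescence from prosubstrate reduced by living HepG2 cells, at successive time points over 40 h of compound exposure. Cells with reagent were preincubated 5 h at 37 °C before compound addition.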

SMILES | activity change, negative = cytotoxicity | Potency
NC(=O)NS(=O)(=O)c1ccc(N)cc1 | 4.15% [at 35.3 µM] (inactive) | 
C[C@@H]1C[C@H]2[C@@H]3CCC4=CC(=O)C=C[C@]4(C)[C@@]3(Cl)[C@@H](O)C[C@]2(C)[C@@]1(OC(=O)c1ccco1)C(=O)CCl | -5.03% [at 35.3 µM] (inactive) | 
O=C(N/N=C/c1ccccc1O)c1ccncc1 | 7.05% [at 35.3 µM] (inactive) | 
O=C(Nc1cccc([N+](=O)[O-])c1)c1cc2ccccc2cc1O | -9.61% (inactive) | 
C/C(=C(/OCCOc1ccc(Cl)cc1)c1ccc(Cl)cc1Cl)n1ccnc1 | 0.139% [at 35.3 µM] (inactive) | 
CN(C)c1ccc(C2(c3ccc(N(C)C)cc3)OC(=O)c3cc(N(C)C)ccc32)cc1 | -9.55% (inactive) | 
Cn1cc(C(=O)[C@@H]2CCc3nc[nH]c3C2)c2ccccc21 | 13.5% [at 35.3 µM] (inactive) | 
Clc1ccc(C(Cn2ccnc2)OCc2ccc(Sc3ccccc3)cc2)c(Cl)c1 (stereo not drawn) | 0.337% [at 35.3 µM] (inactive) | 
NNc1nc(-c2ccc([N+](=O)[O-])cc2)cs1 | -16.1% (inactive) | 
CCCCCOC(=O)CCCC | -0.212% (inactive) | 
CC1=C(C(=O)OC(C)C)C(c2cccc([N+](=O)[O-])c2)C(C(=O)OC2CN(C(c3ccccc3)c3ccccc3)C2)=C(N)N1 (stereo not drawn) | -2.41% [at 35.3 µM] (inactive) | 
CCC(N)(CO)CO | 1.87% (inactive) | 
Cc1cccc(S(=O)(=O)O)c1C | -0.281% (inactive) | 
CCCC1O[C@@H]2C[C@H]3[C@@H]4CCC5=CC(=O)C=C[C@]5(C)[C@H]4[C@@H](O)C[C@]3(C)[C@]2(C(=O)CO)O1 (stereo partly drawn) |  | 7.77 µM (active) and 7.76 µM (active)
Nc1ccccc1O | -1.27% (inactive) | 
C=CC(=O)OCC(CO)(COC(=O)C=C)COC(=O)C=C |  | inactive
O=C(NOCC1CC1)c1ccc(F)c(F)c1Nc1ccc(I)cc1Cl | -22.5% [at 35.3 µM] (inactive) | 
Cc1ccc2oc(CN(Cc3ccccc3)C(=O)Nc3c(F)cc(F)cc3F)c(-c3ccc(Cl)cc3)c2c1 | -4.57% (inactive) | 

SMILES | activity change, negative = cytotoxicity | Potency
Cc1cc(C2CCCCC2)n(O)c(=O)c1 | 1.48% [at 35.3 µM] (inactive) | 
O=C(O)c1c(Cl)cccc1Cl | -7.36% (inactive) | 
CN(C/C=C/C#CC(C)(C)C)Cc1cccc2ccccc12 | -3.11% [at 35.3 µM] (inactive) | 
Clc1ccc2n[nH]nc2c1 | 5.24% (inactive) | 
CC(=O)OCC(C)OC(C)=O (stereo not drawn) | -0.939% (inactive) | 
CCN(C(=O)N(CC)c1ccccc1)c1ccccc1 | -17.6% (inactive) | 
C1CCCC1 | 0.794% (inactive) | 
Nc1ccc2cc(S(=O)(=O)O)cc(O)c2c1N=Nc1ccccc1C(F)(F)F | -13.2% (inactive) | 
CSc1cnc(C)cn1 | 7.84% [at 200 µM] (inactive) | 
CCN1/C(=C/C=C/c2sc3ccccc3[n+]2CC)Sc2ccccc21 | -13.2% [at 15.8 µM] (inactive) | 
CSc1ccc(/C=C2/C(C)=C(CC(=O)O)c3cc(F)ccc32)cc1 | -8.93% [at 35.3 µM] (inactive) | 
CCN(CCC#N)c1ccc(N=Nc2c(Cl)cc([N+](=O)[O-])cc2Cl)cc1 | -13.2% (inactive) | 
Cc1ccc(-n2nc(C(C)(C)C)cc2NC(=O)Nc2ccc(OCCN3CCOCC3)c3ccccc23)cc1 | -0.156% [at 35.3 µM] (inactive) | 
CCOC(=O)/C=C(C)/C=C/C=C(C)/C=C/c1c(C)cc(OC)c(C)c1C | 5.61% [at 35.3 µM] (inactive) | 
Cc1onc(-c2c(Cl)cccc2Cl)c1C(=O)N[C@@H]1C(=O)N2[C@@H]1SC(C)(C)[C@@H]2C(=O)O | -2.06% [at 35.3 µM] (inactive) | 
CCN(Cc1cccnc1)C(=O)c1cccc(Cl)c1[C@]1(C)C(=O)N(Cc2ccc(OC)cc2OC)c2ccc(Cl)cc21 | -7.02% (inactive) | 
CC(C)(C)C(=O)OCOC(=O)[C@@H]1N2C(=O)[C@@H](NC(=O)[C@H](N)c3ccccc3)[C@H]2SC1(C)C | 3.59% [at 35.3 µM] (inactive) | 
CCOC(=O)O[C@H](C)OC(=O)c1ccc2c(c1)cc(C(=O)NC1CCN(C(C)C)CC1)n2Cc1cc(-c2ccc(Cl)s2)on1 | -1.35% (inactive) | 

— PubChem BioAssay (Tox21)
